Tcruzi prolif – blocks T. cruzi growth in NIH3T3 culture | T. cruzi beta-gal in NIH3T3, GalScreen luminescence, 90 h | inhibition, % at 8.34 µM | 5.9% of 77,000 active;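 active means mean inhibition above about 93%, with at least 55% of replicates each passing it, limit read from the data, passing the limit was not always enough; inconclusive means only one of those two conditions holds; inactive means neither condition holds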
Pf Dd2 inh – inhibitors of Plasmodium falciparum Dd2 growth. P. falciparum Dd2 growth, SYBR Green, 72 h; hits give low values. AID 1159554. activity change, % at 10 µM. 2.3% of 94,000 active; in the data active means activity change below about -80%; inconclusive means no clear call, values can overlap the other calls
C diff HTS – blocks growth of Clostridium difficile. Clostridium difficile clinical isolate growth, OD600, 24 h; hits give low values. growth activity, negative = inhibition, % at 16 µg/mL (by protocol). 0.25% of 86,000 active;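 active means mean growth activity at or below -80% and every replicate also at or below -80%; inconclusive means mean at or below -80% but some replicate above -80%; inactive means mean growth activity above -80%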;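 further: 0% = DMSO wells and -100% = levofloxacin 16 µg/mL wells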
Starred values were filed as active, the others as inactive; ? = inconclusive; nt = not tested or not shown. Only some compounds are listed: those with a hit (about 6.7% of all), similar ones and a draw of the others.

SMILES	Tcruzi prolif	Pf Dd2 inh	C diff HTS
C[C@@H]1CCCCO[C@@H](CN(C)C(=O)Cc2ccccc2)[C@@H](C)CN([C@H](C)CO)C(=O)c2cc(NC(=O)Nc3cccc4ccccc34)ccc2O1	54	5	4
C[C@H]1CN([C@@H](C)CO)S(=O)(=O)c2ccc(-c3cccc(F)c3)cc2O[C@H]1CN(C)C	-53	nt	2
CN(C)c1ccc2c(c1)[C@@H]1C[C@@H](CC(=O)NCc3ccccc3)O[C@H](CO)[C@@H]1O2	38	9	nt
CCC(=O)N1CC[C@@H]2[C@@H](CO)Nc3ccc(C#Cc4ccccc4F)cc3[C@@H]21	nt	-15	-3
C[C@@H]1CN([C@@H](C)CO)S(=O)(=O)c2ccc(C3=CCCC3)cc2O[C@@H]1CN(C)Cc1cccc(C(=O)O)c1	-13	22	0
COc1ccccc1NC(=O)N(C)C[C@@H]1OCc2ccccc2-c2ccccc2C(=O)N([C@@H](C)CO)C[C@H]1C	44	-86*	-4
CN1c2ccc(Br)cc2[C@H]2[C@H](CCN2C(=O)Nc2ccc(F)cc2)[C@@H]1CO	29	12	-94*
N#C[C@H]1N[C@H](CO)[C@H]1c1ccc(C#Cc2ccccc2F)cc1	84	-3	-5
O=C(C[C@@H]1CC[C@@H]2[C@H](COC[C@@H](O)CN2C(=O)Nc2cccc(F)c2)O1)NCc1ccccc1F	-8	-11	nt
C[C@@H]1CN([C@H](C)CO)C(=O)c2cc(NC(=O)Nc3ccc(C(F)(F)F)cc3)ccc2O[C@@H](C)CCCCO[C@H]1CN(C)S(=O)(=O)c1ccc(F)cc1	90	-48	nt
C[C@@H]1CCCCO[C@H](CN(C)C(=O)Nc2ccc(C(F)(F)F)cc2)[C@@H](C)CN([C@H](C)CO)C(=O)c2cc(NC(=O)C3CCCCC3)ccc2O1	90	-84*	-3
CCS(=O)(=O)N1CCCCN2[C@H](CO)[C@@H](c3ccc(-c4ccc(C(=O)N(C)C)cc4)cc3)[C@@H]2C1	30	-6	-2
CO[C@H]1CN(C)C(=O)c2cc(NC(C)=O)ccc2OC[C@@H](C)N(C(=O)Cc2cccnc2)C[C@H]1C	-14	24	nt
C[C@H]1CN([C@@H](C)CO)C(=O)c2cccc(NS(=O)(=O)c3ccc(Cl)cc3)c2O[C@@H]1CN(C)C(=O)Nc1ccc(F)cc1	13	9	7
C[C@@H]1CN([C@H](C)CO)S(=O)(=O)c2ccc(-c3cncnc3)cc2O[C@H]1CN(C)C(=O)C1CCCCC1	nt	-33	0
CC(C)CC#Cc1ccc2c(c1)O[C@H](CN(C)C(=O)c1ccccn1)[C@H](C)CN([C@@H](C)CO)S2(=O)=O	52	-23	-8
CO[C@H]1CN(C)C(=O)c2cc(NC(=O)c3ccccc3F)ccc2OC[C@H](C)N(C(=O)c2ccccc2F)C[C@H]1C	86	-87*	nt
C[C@@H]1CCCCO[C@@H](CN(C)C(=O)Nc2ccc(C(F)(F)F)cc2)[C@H](C)CN([C@@H](C)CO)C(=O)c2cc(NC(=O)Nc3ccc4c(c3)OCO4)ccc2O1	112*	15	-3
COc1ccc2c3c([nH]c2c1)[C@@H](CO)N(Cc1nccs1)CC31CCN(Cc2nccs2)CC1	nt	-90*	17
COc1ccc2c3c([nH]c2c1)[C@H](CO)N(C(=O)Cc1ccccn1)CC31CCN(Cc2ccccn2)CC1	nt	18	10
Cc1ccc(S(=O)(=O)N(C)C[C@H]2OCCCC[C@H](C)Oc3ccc(NC(=O)NC4CCCCC4)cc3C(=O)N([C@H](C)CO)C[C@H]2C)cc1	85	-83*	-3
C[C@@H]1CN([C@H](C)CO)C(=O)c2cc(NC(=O)Nc3ccc4c(c3)OCO4)ccc2O[C@@H]1CN(C)Cc1ccc(C(=O)O)cc1	77	7	-4
Cc1noc(C)c1NC(=O)N(C)C[C@H]1Oc2c(NC(=O)Nc3ccc(C(F)(F)F)cc3)cccc2C(=O)N([C@@H](C)CO)C[C@H]1C	90	-86*	nt
CN1c2ccc(-c3ccc(C#N)cc3)cc2[C@H]2[C@H](CCN2C(=O)c2cccc(F)c2)[C@@H]1CO	78	-12	-2
C[C@H]1CN([C@@H](C)CO)C(=O)c2cccc(NC(=O)CCCCCC(=O)Nc3ccccc3N)c2O[C@@H]1CN(C)Cc1ccc(-c2ccccc2)cc1	nt	-93*	-14
SMILES	Tcruzi prolif	Pf Dd2 inh	C diff HTS
C[C@@H]1CCCCO[C@H](CN(C)C(=O)Nc2ccccc2)[C@@H](C)CN([C@H](C)CO)C(=O)c2cc(NC(=O)Nc3ccc(C(F)(F)F)cc3)ccc2O1	nt	-24	0
C[C@H](CO)N1C[C@H](C)[C@@H](CN(C)C(=O)Nc2ccc(-c3ccccc3)cc2)OCc2ccccc2-c2c(n(C)c3ccccc23)C1=O	nt	-94*	7
C[C@@H]1CN([C@H](C)CO)C(=O)c2cccc(NS(=O)(=O)c3ccccc3)c2O[C@@H]1CN(C)S(C)(=O)=O	0	4	-1
C[C@@H]1CN([C@H](C)CO)C(=O)c2cccc(NC(=O)c3nc4ccccc4s3)c2O[C@H]1CN(C)C(=O)Nc1ccc2c(c1)OCO2	59	-82*	nt
O=C(C[C@H]1CC[C@@H]2[C@H](COC[C@H](O)CN2C(=O)Nc2ccc(C(F)(F)F)cc2)O1)NCC1CC1	-2	-17	-23
OC[C@@H]1Nc2ccc(-c3cccc(F)c3)cc2[C@@H]2[C@H]1CCN2Cc1ccc(F)cc1	83	-81*	1
COc1ccc(S(=O)(=O)N(C)C[C@@H]2Oc3c(NC(=O)Nc4ccccc4)cccc3C(=O)N([C@H](C)CO)C[C@H]2C)cc1	15	-9	nt
C[C@@H]1CCCCO[C@@H](CN(C)Cc2ccc3c(c2)OCO3)[C@@H](C)CN([C@@H](C)CO)C(=O)c2cc(NS(=O)(=O)c3ccc(Cl)cc3)ccc2O1	93	-23	nt
C[C@@H]1CN([C@@H](C)CO)C(=O)c2cc(NC(=O)Nc3ccccc3)ccc2O[C@@H](C)CCCCO[C@@H]1CN(C)C	36	-37	-2
C[C@@H]1CCCCO[C@H](CN(C)S(=O)(=O)c2ccccc2)[C@@H](C)CN([C@@H](C)CO)C(=O)c2cc(NS(=O)(=O)c3ccc(F)cc3)ccc2O1	nt	-57	-9
C[C@@H]1CN([C@H](C)CO)C(=O)c2c(c3ccccc3n2C)-c2ccccc2CO[C@@H]1CN(C)C(=O)Nc1ccc(-c2ccccc2)cc1	nt	-83*	-3
CC(C)NC(=O)Nc1ccc2c(c1)C(=O)N([C@@H](C)CO)C[C@H](C)[C@H](CN(C)S(=O)(=O)c1ccc(Cl)cc1)OCCCC[C@@H](C)O2	49	-83*	13
Cc1ccc(S(=O)(=O)N[C@H]2CC[C@H](CC(=O)NCCN3CCCCC3)O[C@H]2CO)cc1	24	18	-4
C[C@H](CO)N1C[C@H](C)[C@H](CN(C)Cc2ccc(Cl)c(Cl)c2)OCCCC[C@H](C)Oc2ccc(NC(=O)Nc3ccc(C(F)(F)F)cc3)cc2C1=O	45	-8	20
COc1ccc(S(=O)(=O)N(C)C[C@H]2Oc3ccc(NS(=O)(=O)c4ccc(C)cc4)cc3C(=O)N([C@H](C)CO)C[C@@H]2C)cc1	nt	-26	-2
COc1ccc(NC(=O)Nc2ccc3c(c2)C(=O)N([C@H](C)CO)C[C@@H](C)[C@@H](CN(C)CC2CCCCC2)OCCCC[C@@H](C)O3)cc1	92	-81*	-22
CC(=O)N1CC2(C1)[C@H](c1ccc(-c3ccccc3C)cc1)[C@@H](CO)N2C(C)=O	nt	17	-12
